Fewer than 10 of roughly 44,000 compounds were called active. Roughly 2% stayed inconclusive and do not appear here. Calls follow the shape of the dose curve; as a rule, active = well fitted curve in the direction sought with a large enough effect; inconclusive = small, poorly fitted or top-dose-only effect, or another doubt; inactive = no such curve, though single readings can be large or run the other way. The list is a sample of the results.
molecular target: Galactokinase (Homo sapiens) (UniProt P51570); test: qHTS Assay for Inhibitors of Human Galactokinase (GALK): NCGC Sytravon Library Screen; conditions: recombinant GALK, Kinase-Glo ATP luminescence, 1 h; series mostly up to 57.5 µM; activity, negative = inhibition: at the top concentration;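 also: plate controls were full GALK reaction for no effect and reaction lacking GALK for full effect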
Description: Inherited deficiency of galactose-1-phosphate uridyltransferase (GALT) can result in a potentially lethal disorder called Classic Galactosemia (OMIM 230400). Several lines of evidence indicate that an elevated level of galactose-1-phosphate (gal-1-p), the product of galactokinase (GALK), is a major, if not sole, pathogenic mechanism in patients with classic galactosemia. Therefore, finding inhibitors of GALK is a potential novel therapy for this inherent metabolic disease and is the long term goal of this project. This screen is run against the NCGC Sytravon compound library collection. GALK (provided by Kent Lai) was assayed using ATP and D-(+)-Galactose (Sigma-Aldrich cat# G0750) as substrates. Promega Kinase-Glo Plus technology was used to detect kinase activity. Reactions with and without GALK were used as negative and positive controls together with Protein Tyrosine Phosphatase CD45 inhibitor (EMD Bioscience cat# 540215) which is shown to inhibit GALK activity. Decrease in activity corresponds to inhibition of the enzyme is the desired outcome for this assay. NIH Molecular Libraries Probe Production Network [MLPCN] NIH Chemical Genomics Center [NCGC] Grant: R03 MH085689-01 PI Name: Kent Lai Ph.D., University of Utah
NCGC Assay Protocol Summary: Three uL/well of ATP-buffer solution (35 uM ATP, 20mM HEPES pH8.0, 5 mM MgCl2, 60 mM NaCl, 1 mM DTT, 0.01% BSA final concentration) was dispensed into 1536-well, assay plates (Greiner, solid white medium-binding plates) with Aurora Discovery BioRAPTR Flying Reagent Dispenser (FRD; Beckton-Dickenson). Compound solution (23 nL) was transferred to the assay plate using the Kalypsys 1536-pin tool. One uL/well GALK-galactose solution (5 nM GALK, 100 uM galactose, 20 mM HEPES pH8.0, 5 mM MgCl2, 60 mM NaCl, 1 mM DTT, 0.01% BSA final concentration) was then added using the FRD yielding a total kinase reaction volume of 4 uL/ well. After 1 hour of room temperature incubation, 4 uL Kinase-Glo Plus reagent was added for a final assay volume of 8 uL/ well. Luminescence was detected with the ViewLux plate reader (Perkin Elmer, Waltham, MA) after 10 min incubation using a 1 sec exposure time and 2x binning.

Sequence of Galactokinase (Homo sapiens) (P51570 whole entry, looked up): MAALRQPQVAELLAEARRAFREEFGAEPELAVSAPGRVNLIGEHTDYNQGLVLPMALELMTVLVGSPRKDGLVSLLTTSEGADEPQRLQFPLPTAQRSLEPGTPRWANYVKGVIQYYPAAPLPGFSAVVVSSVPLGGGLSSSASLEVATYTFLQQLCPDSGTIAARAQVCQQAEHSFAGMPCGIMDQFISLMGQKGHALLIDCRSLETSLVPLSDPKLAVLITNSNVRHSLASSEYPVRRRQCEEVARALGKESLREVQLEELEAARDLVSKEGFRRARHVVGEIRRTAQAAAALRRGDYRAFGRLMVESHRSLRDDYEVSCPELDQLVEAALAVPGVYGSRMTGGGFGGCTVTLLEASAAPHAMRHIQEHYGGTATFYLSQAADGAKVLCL

activity, negative = inhibition, inactive:
CCOc1ccc(CNC(=O)C2CCN(c3nnc(-n4cccc4CNc4ccc(C)cc4)s3)CC2)cc1OC 5.96%
CCN1C(=O)c2ccccc2Sc2ccc(NC(=O)Cc3ccc(OC)cc3)cc21 -0.32%
Cc1ccc(C)c(S(=O)(=O)c2nnn3c2nc(N2CCOCC2)c2sccc23)c1 4.67%
Cc1ccc(NC(=O)C2CCN(S(=O)(=O)c3cc(-c4noc(C)n4)ccc3C)CC2)c(C)c1 -1.9%
CCCC(=O)Nc1ccc2oc(-c3ccc(O)c(Br)c3)nc2c1 -1.85%
O=S(=O)(c1ccc(C2CCCCC2)cc1)N1CCN(c2ccc(Cl)c(Cl)c2)CC1 6.36%
COc1ccc(-c2nn(CC(=O)NC3CCCC3)c3c2cnc2ccc(F)cc23)cc1 2.49%
Cc1ccc2oc(=O)c3cnn(CC(=O)NCc4ccccc4Cl)c3c2c1 -10.1%
Cc1ccc(CN(C(=O)COc2ccc(Cl)cc2C)C2CCS(=O)(=O)C2)o1 (stereo unspecified) -0.903%
CCN(CCCNC(=O)c1cc(Nc2ccc(OC)cc2)nc2ccccc12)c1cccc(C)c1 -1.53%
Cc1c(C)n(Cc2ccc(Cl)cc2)c2ccc(C(=O)N3CCN(c4ccccc4F)CC3)cc12 0.706%
Cc1ccc(OCCSc2nc3ccc(NC(=O)COc4ccc(C)cc4)cc3s2)cc1 0.194%
CCSc1nnc(NC(=O)c2cc(=O)c3cc(C)c(C)cc3o2)s1 -0.836%
O=C(CS(=O)(=O)c1cccc2nsnc12)N1CCN(c2cccc(Cl)c2)CC1 -5.52%
Cc1nc2ccn(Cc3cccnc3)c(=O)c2cc1C(=O)N1CCN(c2ccccc2F)CC1 -1.96%
O=C(CSc1nc2nccnc2c(=O)n1CCc1c[nH]c2ccccc12)Nc1ccccc1F 3.23%
CCn1cc(C(=O)OCC(=O)Nc2cc(C)cc(C)c2)c(=O)c2ccc(C)nc21 -3.36%
CCN1CCN(Cc2c(O)ccc3oc(C)c(C(=O)Nc4ccc(C)cc4C)c23)CC1 4.89%
CC1CCCN(c2csc3ccc(F)cc3c2=O)C1 (stereo unspecified) -1.87%
Cc1ccccc1CNC(=O)c1cccc(NC(=O)c2nsc3ccccc23)c1 2.23%
CN(Cc1ccco1)S(=O)(=O)c1nnc(NC(=O)c2ccccc2)s1 0.829%
Cc1ccc(F)cc1S(=O)(=O)N1CCC(c2nc3ccccc3s2)CC1 -6.17%
CCn1c2ccccc2c2cc(CN3CCN(Cc4cccc(Cl)c4)CC3)ccc21 -18.5%
CN(Cc1ccccc1)S(=O)(=O)c1ccc(F)c(C(=O)Nc2cccc(Cl)c2Cl)c1 -0.737%
O=C(Nc1cccc2cccnc12)c1cccc2c(Br)cccc12 0.56%
CCOc1ccc(NC(=O)c2cc3c(=O)n(Cc4cccs4)ccc3nc2C)cc1 -0.316%
CCOc1ccccc1NC(=O)CN1CCCN(Cc2cccc(Cl)c2)S1(=O)=O 0.419%
CCOCCCNC(=O)c1c(NC(=O)Cc2coc3ccc(C)cc23)sc2c1CCC2 0.78%
CCc1nn(CCCC(=O)NCc2ccc(C)cc2)c(=O)c2cc3occc3n12 -3.24%
CCOc1ccc(N(Cc2ccccc2)C(=O)c2nc(S(C)(=O)=O)ncc2Cl)cc1 9.16%
CCCN(CCC)C(=O)Cn1c(=O)n(-c2ccc(Cl)cc2)c(=O)c2c3c(sc21)CCCCC3 5.05%
Cc1ccc(Cl)cc1NC(=O)CSc1nccn1C -7.44%
CCN(CC)S(=O)(=O)c1ccc2c(c1)c(=O)c(C(=O)N1CCN(c3cccc(Cl)c3)CC1)cn2C 9.01%
COc1ccc(CCNC(=O)CCCCn2c(=O)c3ccccc3n(Cc3ccccc3)c2=O)cc1OC -5.81%
O=C(NCCc1ccc(Cl)cc1)c1ccc2nc(CCc3ccccc3)oc2c1 -1.58%
Cc1oc2ncn(CC(C)C)c(=O)c2c1C(=O)N1CCN(c2ccccc2F)CC1 1.39%
CCCNC(=O)c1ccc(Cn2c(SCC(N)=O)nc3ccccc3c2=O)cc1 0.439%
CCOC(=O)c1cc(NC(=O)c2ccc(F)cc2)c(=O)n2c1oc1ccccc12 0.179%
COc1ccc(-n2c(=O)c3c(c4cc(OC)ccc4n3C)n(Cc3cccc(C)c3)c2=O)cc1 0.514%
Cc1cccc(N2CCN(c3c(CN4CCCC4)c(=O)oc4ccccc34)CC2)c1C 1.96%
O=C(Nc1nnc(S(=O)(=O)N2CCCc3ccccc32)s1)c1cccc(F)c1 2.61%
CC(C)c1ccc(NC(=O)CN(C)S(=O)(=O)c2ccc3c(c2)c(=O)n(C)c(=O)n3C)cc1 10.7%
Cc1ccccc1CN1CCC(CNC(=O)c2c(C)oc3ncnc(N4CCCCC4)c23)CC1 0.952%
CCOc1ccc(CNC(=O)C2CCCN(S(=O)(=O)N(CC)c3ccc(OCC)cc3)C2)cc1 (stereo unspecified) 1.86%
COC(=O)c1ccccc1NC(=O)C(Cc1ccccc1)N1Cc2ccccc2C1=O (stereo unspecified) -3.55%
O=C(NCCc1csc(-c2ccc(C(F)(F)F)cc2)n1)C(=O)Nc1ccc(F)c(Cl)c1 1.81%
Cc1oc2ccc(O)c(CN3CCC(C)CC3)c2c1C(=O)Nc1ccccc1 2.63%
O=C(CC(c1cccs1)N1Cc2ccccc2C1=O)Nc1ccc(F)c(F)c1 (stereo unspecified) -2.34%
COc1ccccc1NC(=O)Cn1cnc2ccc(S(=O)(=O)N3CCC(C)CC3)cc2c1=O -0.99%
CCc1cccc(-n2nnc(-c3nsc(NC(=O)c4ccc(C)cc4)n3)c2C)c1 4.26%
Cc1cccc(-n2ccnc2SCC(=O)Nc2cc(C(F)(F)F)ccc2Cl)c1 -0.723%
COc1ccc(-c2nc3scc(CCNS(=O)(=O)c4cc(F)ccc4OC)n3n2)cc1OC -4.76%
C=Cc1ccc(Cn2c(C(=O)O)c(CNC3CCCC3)c3ccc(C)cc32)cc1 2.49%
CCS(=O)(=O)N1CCC(n2c(C)nc3cccnc32)CC1 -3.09%
Cc1ccc(C(=O)CSc2nc(-c3ccccc3)nc3c2CCCC3)c(C)c1 0.195%
Cc1ccc(C(=O)NCCSc2c(C)[nH]c3ccccc23)cc1C 5.45%
COc1ccc(CCNC(=O)c2c3c(nc4ccccc24)C(=O)N(C2CCCCC2)C3)cc1OC -0.522%
Cc1ccc(CNC(=O)c2ccc(CS(=O)Cc3cccc(Cl)c3)o2)cc1 (stereo unspecified) 4.65%
CC1Cc2cc(S(=O)(=O)CCC(=O)Nc3ccc(F)c(Cl)c3)ccc2N1C(=O)C1CC1 (stereo unspecified) 0.973%
CCCN1CCN(CCCNC(=O)c2cnn(-c3ccc(C)cc3)c2-n2cccc2)CC1 -0.365%
Cn1c(=O)c2c(SCC(=O)NCC3CCCO3)nc(-c3ccccc3F)nc2n(C)c1=O (stereo unspecified) -0.321%

Source: PubChem BioAssay AID1347072 (National Center for Advancing Translational Sciences (NCATS), 2019)
